Assay results: the supplement of paper PMC11732987, “Enantioselective OTUD7B fragment discovery through chemoproteomics screening and high-throughput optimisation” (Communications Chemistry, 2025)

Columns and labels:
Experiment in all cases: log2 ratio of Biotin-Ahx-Ub-VS probe labelling (fragment/DMSO); higher = less target engagement (more negative = stronger competition), active = hit call of the paper (q ≤ 0.05, log2 ratio ≤ -1)
Settings in all cases: compound concentration: 200 uM; treatment time: 3 h
USP34 = USP34 (UniProt Q70CQ2)
In short: (§1)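 HEK293T lysate in Tris/CHAPS/IGEPAL buffer with protease inhibitors (495 µg per sample) was given fragment at 200 µM or vehicle for 3 h, in triplicate. It then received Biotin-Ahx-Ub-VS at 0.5 µM final for 1 h. Labelled DUBs were NeutrAvidin-enriched, digested with LysC and trypsin, and run by diaPASEF LC-MS/MS. Values are average log2 fragment/vehicle ratios by unpaired t-test on global-median-normalised Spectronaut quantities of proteins with ≥2 unique peptides.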

USP36 = biological target: T1, USP36 (UniProt Q9P275)
T1 sequence (whole entry): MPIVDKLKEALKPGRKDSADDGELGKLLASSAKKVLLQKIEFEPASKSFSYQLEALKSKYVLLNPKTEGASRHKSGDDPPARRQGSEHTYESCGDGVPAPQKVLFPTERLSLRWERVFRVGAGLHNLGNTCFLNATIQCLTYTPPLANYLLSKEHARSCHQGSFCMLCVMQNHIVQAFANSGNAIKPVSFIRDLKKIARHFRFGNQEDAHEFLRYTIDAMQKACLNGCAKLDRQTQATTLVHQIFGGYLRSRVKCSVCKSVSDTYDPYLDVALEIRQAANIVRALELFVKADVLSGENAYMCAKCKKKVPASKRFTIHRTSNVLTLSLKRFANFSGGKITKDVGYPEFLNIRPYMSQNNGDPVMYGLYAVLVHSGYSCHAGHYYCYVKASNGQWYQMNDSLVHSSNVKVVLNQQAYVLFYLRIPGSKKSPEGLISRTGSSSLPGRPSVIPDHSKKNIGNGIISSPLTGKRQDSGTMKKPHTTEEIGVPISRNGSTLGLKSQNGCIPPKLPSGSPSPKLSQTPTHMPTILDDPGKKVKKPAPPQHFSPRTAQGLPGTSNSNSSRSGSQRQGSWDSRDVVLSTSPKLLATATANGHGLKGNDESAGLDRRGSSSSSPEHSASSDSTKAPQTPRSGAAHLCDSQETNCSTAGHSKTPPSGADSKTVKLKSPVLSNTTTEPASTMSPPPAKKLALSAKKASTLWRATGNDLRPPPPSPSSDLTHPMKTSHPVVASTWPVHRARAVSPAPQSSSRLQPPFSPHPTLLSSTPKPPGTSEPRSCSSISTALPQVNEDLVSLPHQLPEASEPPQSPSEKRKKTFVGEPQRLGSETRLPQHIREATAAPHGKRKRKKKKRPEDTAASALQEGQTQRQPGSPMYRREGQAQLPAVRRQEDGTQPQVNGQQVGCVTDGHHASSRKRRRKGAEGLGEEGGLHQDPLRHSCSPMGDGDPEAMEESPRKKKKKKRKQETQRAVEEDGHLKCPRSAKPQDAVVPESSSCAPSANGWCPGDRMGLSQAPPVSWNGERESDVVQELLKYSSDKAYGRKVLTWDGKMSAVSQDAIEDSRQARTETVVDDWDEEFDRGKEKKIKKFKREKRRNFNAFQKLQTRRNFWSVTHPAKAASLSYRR
In short: as §1

USP38 = biological target: T2, USP38 (UniProt Q8NB14)
T2 sequence (whole entry): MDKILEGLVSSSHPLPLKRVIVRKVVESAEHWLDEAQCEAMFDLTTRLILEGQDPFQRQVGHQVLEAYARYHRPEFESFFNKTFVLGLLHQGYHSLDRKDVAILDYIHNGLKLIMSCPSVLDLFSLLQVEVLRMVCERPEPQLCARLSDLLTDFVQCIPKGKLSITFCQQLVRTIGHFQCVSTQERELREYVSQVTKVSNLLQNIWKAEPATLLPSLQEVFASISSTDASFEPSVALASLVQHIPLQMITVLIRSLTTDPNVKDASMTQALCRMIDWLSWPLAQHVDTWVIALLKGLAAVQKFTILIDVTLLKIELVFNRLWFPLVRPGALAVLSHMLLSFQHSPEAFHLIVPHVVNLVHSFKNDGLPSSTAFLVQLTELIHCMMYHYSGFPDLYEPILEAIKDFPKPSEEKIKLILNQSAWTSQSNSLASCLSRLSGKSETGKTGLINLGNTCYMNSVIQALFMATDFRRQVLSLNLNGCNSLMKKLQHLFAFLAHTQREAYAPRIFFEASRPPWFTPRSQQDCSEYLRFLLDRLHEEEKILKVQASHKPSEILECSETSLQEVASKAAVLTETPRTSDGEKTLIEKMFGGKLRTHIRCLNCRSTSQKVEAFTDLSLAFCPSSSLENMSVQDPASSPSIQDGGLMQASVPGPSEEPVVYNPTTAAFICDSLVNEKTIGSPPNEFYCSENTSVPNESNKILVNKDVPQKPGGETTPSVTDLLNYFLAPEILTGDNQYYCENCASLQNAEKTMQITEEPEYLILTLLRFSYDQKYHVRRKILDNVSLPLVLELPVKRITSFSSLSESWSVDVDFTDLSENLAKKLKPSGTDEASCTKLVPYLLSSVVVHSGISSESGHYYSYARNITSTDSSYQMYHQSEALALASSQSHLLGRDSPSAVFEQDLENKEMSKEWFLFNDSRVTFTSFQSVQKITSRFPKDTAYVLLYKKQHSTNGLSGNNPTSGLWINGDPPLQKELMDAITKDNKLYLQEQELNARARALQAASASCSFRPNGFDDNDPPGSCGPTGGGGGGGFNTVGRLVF
In short: as §1

USP39 = biological target: T3, USP39 (UniProt Q53GS9)
T3 sequence (whole entry): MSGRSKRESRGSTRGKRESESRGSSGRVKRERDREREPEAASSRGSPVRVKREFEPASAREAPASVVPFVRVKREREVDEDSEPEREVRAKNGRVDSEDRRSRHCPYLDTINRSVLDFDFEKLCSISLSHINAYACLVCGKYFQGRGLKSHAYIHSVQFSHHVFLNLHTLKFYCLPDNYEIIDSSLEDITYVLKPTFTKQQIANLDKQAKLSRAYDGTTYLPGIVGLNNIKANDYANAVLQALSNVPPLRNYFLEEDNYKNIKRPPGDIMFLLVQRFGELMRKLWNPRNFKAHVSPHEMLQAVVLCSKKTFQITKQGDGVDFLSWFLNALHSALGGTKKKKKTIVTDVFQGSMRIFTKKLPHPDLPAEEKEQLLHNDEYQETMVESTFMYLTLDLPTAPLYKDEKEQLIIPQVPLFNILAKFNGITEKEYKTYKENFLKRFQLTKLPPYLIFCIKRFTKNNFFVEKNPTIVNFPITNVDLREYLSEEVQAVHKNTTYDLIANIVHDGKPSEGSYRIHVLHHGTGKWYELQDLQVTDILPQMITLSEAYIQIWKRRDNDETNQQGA
In short: as §1

USP4 = biological target: T4, USP4 (UniProt Q13107)
T4 sequence (whole entry): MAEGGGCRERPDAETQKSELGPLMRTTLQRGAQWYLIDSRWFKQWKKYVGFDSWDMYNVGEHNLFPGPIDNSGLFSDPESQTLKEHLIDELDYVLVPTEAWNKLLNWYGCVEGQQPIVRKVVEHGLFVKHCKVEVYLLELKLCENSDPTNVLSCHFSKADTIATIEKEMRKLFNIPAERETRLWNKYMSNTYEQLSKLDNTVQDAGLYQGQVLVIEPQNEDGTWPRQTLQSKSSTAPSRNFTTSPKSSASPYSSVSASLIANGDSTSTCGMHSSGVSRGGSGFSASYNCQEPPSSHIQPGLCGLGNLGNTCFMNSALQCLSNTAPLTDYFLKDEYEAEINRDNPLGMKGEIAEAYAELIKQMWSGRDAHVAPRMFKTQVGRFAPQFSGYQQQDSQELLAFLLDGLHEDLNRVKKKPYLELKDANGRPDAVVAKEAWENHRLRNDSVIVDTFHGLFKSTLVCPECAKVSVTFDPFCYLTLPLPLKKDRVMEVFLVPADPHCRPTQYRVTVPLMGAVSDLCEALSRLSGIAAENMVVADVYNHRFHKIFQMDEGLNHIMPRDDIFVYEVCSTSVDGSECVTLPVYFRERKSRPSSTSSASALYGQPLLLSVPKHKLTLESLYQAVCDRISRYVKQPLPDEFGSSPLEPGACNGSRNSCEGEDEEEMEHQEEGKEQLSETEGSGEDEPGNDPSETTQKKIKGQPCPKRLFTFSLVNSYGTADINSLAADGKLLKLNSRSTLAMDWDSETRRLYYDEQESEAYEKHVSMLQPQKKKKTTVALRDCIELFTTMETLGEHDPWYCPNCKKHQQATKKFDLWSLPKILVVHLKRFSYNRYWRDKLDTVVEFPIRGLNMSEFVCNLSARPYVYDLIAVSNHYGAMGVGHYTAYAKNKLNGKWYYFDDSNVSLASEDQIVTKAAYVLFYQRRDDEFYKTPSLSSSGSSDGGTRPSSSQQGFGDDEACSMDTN
In short: as §1

Measured: log2 ratio of Biotin-Ahx-Ub-VS probe labelling

Chain of USP34 (Q70CQ2 whole entry, the tested form may be a part): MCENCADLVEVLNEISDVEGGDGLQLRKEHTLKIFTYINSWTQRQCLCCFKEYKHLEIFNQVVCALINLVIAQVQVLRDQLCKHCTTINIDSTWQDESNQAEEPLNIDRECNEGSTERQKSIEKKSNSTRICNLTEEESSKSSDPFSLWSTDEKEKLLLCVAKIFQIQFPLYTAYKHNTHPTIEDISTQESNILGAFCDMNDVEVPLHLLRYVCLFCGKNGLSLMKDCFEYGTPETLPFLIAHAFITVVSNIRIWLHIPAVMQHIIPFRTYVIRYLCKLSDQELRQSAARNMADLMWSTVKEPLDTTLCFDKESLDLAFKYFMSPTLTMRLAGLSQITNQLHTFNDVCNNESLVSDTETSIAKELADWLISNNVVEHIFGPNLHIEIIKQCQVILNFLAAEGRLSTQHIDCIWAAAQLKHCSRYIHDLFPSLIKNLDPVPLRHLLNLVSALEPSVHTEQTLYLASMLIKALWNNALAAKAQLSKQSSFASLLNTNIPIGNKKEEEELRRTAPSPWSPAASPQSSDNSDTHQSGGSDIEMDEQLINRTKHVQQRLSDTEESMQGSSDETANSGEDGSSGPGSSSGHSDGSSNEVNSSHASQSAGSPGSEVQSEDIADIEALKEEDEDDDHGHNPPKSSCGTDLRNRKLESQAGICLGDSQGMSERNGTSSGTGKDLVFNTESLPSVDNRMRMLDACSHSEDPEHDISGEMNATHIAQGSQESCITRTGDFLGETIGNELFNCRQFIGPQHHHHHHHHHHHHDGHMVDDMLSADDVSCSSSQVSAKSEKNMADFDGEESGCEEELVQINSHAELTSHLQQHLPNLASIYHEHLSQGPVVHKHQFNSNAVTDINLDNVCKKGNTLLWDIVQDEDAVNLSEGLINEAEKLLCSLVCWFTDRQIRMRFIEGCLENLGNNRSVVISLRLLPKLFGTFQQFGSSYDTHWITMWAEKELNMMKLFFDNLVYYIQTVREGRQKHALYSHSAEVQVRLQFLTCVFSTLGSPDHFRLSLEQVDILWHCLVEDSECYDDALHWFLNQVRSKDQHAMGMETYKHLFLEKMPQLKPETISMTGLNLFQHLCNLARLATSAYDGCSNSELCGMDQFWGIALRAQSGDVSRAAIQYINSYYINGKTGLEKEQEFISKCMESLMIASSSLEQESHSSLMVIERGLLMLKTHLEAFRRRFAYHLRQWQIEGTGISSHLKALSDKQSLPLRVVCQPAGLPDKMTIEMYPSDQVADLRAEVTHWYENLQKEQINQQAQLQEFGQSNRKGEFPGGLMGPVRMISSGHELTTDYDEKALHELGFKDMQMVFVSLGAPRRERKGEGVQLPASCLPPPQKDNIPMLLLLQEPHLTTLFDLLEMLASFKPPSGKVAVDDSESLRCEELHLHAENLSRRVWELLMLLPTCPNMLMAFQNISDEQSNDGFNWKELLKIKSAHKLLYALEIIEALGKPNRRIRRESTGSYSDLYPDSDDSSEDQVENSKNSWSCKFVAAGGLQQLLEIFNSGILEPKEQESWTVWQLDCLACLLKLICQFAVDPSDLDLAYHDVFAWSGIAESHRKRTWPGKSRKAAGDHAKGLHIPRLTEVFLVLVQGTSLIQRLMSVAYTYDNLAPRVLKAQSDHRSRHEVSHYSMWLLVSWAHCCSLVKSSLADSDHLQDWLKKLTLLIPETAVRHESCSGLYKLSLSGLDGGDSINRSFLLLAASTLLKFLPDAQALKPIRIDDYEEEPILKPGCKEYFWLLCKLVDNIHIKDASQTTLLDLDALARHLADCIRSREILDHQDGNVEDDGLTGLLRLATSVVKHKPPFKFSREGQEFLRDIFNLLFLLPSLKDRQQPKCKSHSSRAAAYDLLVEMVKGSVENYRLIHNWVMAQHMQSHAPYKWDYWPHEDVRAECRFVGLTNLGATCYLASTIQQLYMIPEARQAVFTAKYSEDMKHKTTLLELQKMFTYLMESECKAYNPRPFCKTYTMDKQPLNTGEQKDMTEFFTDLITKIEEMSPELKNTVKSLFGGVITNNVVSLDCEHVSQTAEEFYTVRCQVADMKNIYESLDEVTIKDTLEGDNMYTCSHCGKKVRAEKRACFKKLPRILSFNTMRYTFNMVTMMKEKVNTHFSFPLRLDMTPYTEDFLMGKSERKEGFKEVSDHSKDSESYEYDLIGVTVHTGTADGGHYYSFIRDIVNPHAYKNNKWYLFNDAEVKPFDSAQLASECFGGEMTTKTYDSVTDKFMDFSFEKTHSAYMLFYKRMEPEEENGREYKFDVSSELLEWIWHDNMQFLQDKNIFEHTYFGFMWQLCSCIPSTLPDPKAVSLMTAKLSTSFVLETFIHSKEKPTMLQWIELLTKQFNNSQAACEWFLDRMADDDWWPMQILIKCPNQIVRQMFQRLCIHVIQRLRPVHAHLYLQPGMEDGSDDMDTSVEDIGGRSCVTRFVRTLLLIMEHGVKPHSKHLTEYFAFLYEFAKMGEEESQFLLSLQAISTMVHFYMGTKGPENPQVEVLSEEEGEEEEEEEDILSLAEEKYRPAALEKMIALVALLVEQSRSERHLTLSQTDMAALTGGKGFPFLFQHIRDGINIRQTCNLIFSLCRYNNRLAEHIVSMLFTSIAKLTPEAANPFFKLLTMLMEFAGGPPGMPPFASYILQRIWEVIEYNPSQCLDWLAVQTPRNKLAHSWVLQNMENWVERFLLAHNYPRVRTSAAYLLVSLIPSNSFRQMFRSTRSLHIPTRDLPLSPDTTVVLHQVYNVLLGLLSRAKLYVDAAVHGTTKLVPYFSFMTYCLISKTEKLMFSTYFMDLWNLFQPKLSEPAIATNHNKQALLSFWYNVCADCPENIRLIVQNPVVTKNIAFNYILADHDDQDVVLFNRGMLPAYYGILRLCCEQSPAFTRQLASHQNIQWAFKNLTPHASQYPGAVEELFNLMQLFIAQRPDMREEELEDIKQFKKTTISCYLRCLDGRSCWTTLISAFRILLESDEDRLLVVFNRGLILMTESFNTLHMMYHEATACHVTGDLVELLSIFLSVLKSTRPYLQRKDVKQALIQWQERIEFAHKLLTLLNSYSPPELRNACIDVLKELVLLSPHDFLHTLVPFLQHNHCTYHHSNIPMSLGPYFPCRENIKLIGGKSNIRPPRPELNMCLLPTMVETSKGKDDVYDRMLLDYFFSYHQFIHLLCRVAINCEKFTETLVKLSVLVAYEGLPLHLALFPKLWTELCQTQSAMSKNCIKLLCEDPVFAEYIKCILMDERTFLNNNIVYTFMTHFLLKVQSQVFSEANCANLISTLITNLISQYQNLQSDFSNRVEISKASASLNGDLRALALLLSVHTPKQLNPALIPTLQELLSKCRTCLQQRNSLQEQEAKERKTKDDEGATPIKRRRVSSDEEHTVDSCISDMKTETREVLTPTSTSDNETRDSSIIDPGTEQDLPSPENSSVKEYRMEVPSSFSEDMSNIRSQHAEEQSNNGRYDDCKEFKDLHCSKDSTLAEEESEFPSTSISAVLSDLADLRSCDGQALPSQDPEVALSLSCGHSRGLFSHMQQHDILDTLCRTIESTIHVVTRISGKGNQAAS

O=C(CCl)Nc1ccc(N2CCCC2=O)cc1
inactive: USP34 0.0377 | USP36 0.2 | USP38 0.147 | USP39 -0.106 | USP4 0.0532
